The panel holds about 83,000 compounds, 20% with a hit somewhere; the sample as a whole holds those more often.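 In brief: 96-well plates, 48 h treatment, single concentration, percent growth endpoint.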 Calls of active or inactive are those of the source. The calls were made as follows: active = growth percent below 10; inactive = the rest.
These molecules were tested on EKVX NSCLC (assay: NCI-60 one-dose screen, 48 h (100 = growth as untreated, 0 = no growth, -100 = all killed)). Conditions: 10 µM unless noted.

Row | SMILES | growth
1 | CCN(CC)CC#CCOC(=O)[C@]1(C)CCC[C@@]2(C)[C@H]1CC(C=O)=C1C=C(C(C)C)CC[C@@H]12 | 77.8% (inactive)
2 | C=C1CCC2C3(C)COC(c4ccccc4Br)OC3CCC2(C)C1C/C=C1/C(=O)OCC1OC(C)=O (centres undefined) | -3.86% (active)
3 | CCOC(=O)C(=Cc1ccccc1F)C(=O)OCC | 97.6% (inactive)
4 | Cn1c2ccccc2c2c3c(c4c5ccccc5n(CCCCCC#N)c4c21)C(=O)N(O)C3=O | 88.2% (inactive)
5 | CC(=O)C1=C(O)C=C2Oc3c(C(=O)/C=C/c4c(Cl)cccc4Cl)c(O)c(C)c(O)c3[C@]2(C)C1=O | -0.577% (active)
6 | Oc1ccc(Nc2nccc(-c3ccc4ccccc4c3)n2)cc1 | 58.1% (inactive)
7 | COc1ccc(C(=O)/C=C/c2cc3ccccc3[nH]c2=O)cc1 | 79% (inactive)
8 | C[C@@]1(N2C(=O)OC[C@@H]2c2ccccc2)C(=O)N([C@H](CC(=O)N2CCC(N3CCCCC3)CC2)C(=O)NCc2cccc(C(F)(F)F)c2)[C@@H]1/C=C/c1ccccc1 | 71.7% (inactive)
9 | CCOC(=O)c1cnc2ccc(Br)cc2c1Nc1cccc(S(=O)(=O)NC)c1 | 96.2% (inactive)
10 | CCN1CCN(Cc2ccc(NC(=O)Nc3nc4ccc(Oc5ccnc(C(=O)NC)c5)cc4s3)cc2C(F)(F)F)CC1 | 14.2% (inactive)
11 | O=c1c2c3c(sc2n2c(CCl)nnc2n1Cc1ccccc1)CCCC3 | -35.4% (active)
12 | COC(=O)[C@H](C(C)C)n1c(=O)c2cc(OC)c(OC)cc2c2cnc3[nH]ccc3c21 | 47.5% (inactive)
13 | CC(=O)Oc1ccc(Nc2c3ccccc3nc3ccccc23)cc1 | 24% (inactive)
14 | COc1cc(NCCCCN=C(N)NC(N)=NC(C)C)c2ncccc2c1 | 68% (inactive)
15 | CCN(CC)C12CCCCC1(C)C(C#N)(C#N)C(C#N)=C(N)O2 (centres undefined) | 89.3% (inactive)
16 | O=C(CNC1C2CC3CC(C2)CC1C3)Sc1nnc2sc3ccccc3n12 (centres undefined) | 93% (inactive)
17 | COc1ccc(-c2c3c(nc4n[nH]c(-c5ccc(Cl)cc5)c24)-c2ccccc2C(=O)C3=O)cc1 | 59% (inactive)
18 | O=C(/C=C\c1ccc2ccccc2n1)c1cc(Cl)ccc1O | 85.9% (inactive)
19 | O=C1c2cc3c(cc2-c2c1c1cc(Cl)c(Cl)cc1c(=O)n2CCCn1ccnc1)OCO3 | 35.7% (inactive)
20 | CC1(C)CC(=O)C(c2c(-c3ccccc3)[nH]c3[nH]c(=S)[nH]c(=O)c23)=C(O)C1 | 89.8% (inactive)
21 | O=C(/C=C/c1cccc(Br)c1)c1ccccc1 | 88% (inactive)
22 | O=C(CO[N+](=O)[O-])Nc1ccc(C(=O)/C=C/c2ccc(Cl)cc2)cc1 | 67.9% (inactive)
23 | CN(C)c1ccc(/C=C\C2=[N+](C)c3ccccc3C2(C)C)cc1 | 8.84% (active)
24 | COc1ccc(CCN2CC=Cn3c2nc2ccccc2c3=O)cc1 | 64.9% (inactive)

Reference: PubChem BioAssay (NCI)
